Calls of active or inactive are those of the source.

Assay [1] in a line: E. coli DRC41 culture turbidity changes, primary screen, E. coli filamentation inducer project, strain DRC41, OD650, 48 h (AID 1152).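 Further: E. coli MC1000 strain DRC41 lacking acrAB efflux pump and sulA.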 To be noted: E. coli DRC41 (acrAB sulA), higher = more signal, called active from +8 up or from −8 down.
A short description of assay [2]: small-molecule binders of probe aLefty1, primary screen, biochemical, small-molecule microarray, 635/667 nm fluorescence (AID 1153).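 Further: score merges spot fluorescence with signal-to-noise ratio from the scanned slide images.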 To be noted: higher = more signal.
Assay [3] can be described thus: PSAC antagonists in infected red cells, primary screen, cell-based, P. falciparum Indochina, OD700, 1 h (AID 1154). To be noted: P. falciparum Indochina infected RBC osmotic lysis, higher = more signal, called active from +8 up or from −8 down.
The nature of assay [4]: PSAC antagonists in infected red cells, primary screen, cell-based, P. falciparum Indochina, OD700, 2 h (AID 1155).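 Further: lysis reports solute entry through the parasite surface anion channel PSAC; channel blockers reduce lysis of infected cells.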 To be noted: P. falciparum Indochina infected erythrocytes, osmotic lysis OD700; higher = more signal, called active from +8 up or from −8 down.
The nature of assay [5]: osmotic lysis modulators in infected erythrocytes, primary screen, PSAC antagonist project, cell-based, P. falciparum Indochina, OD700, 3 h (AID 1156). To be noted: higher = more signal, called active from +8 up or from −8 down.
A short description of assay [6]: PSAC antagonists in infected red cells, primary screen, cell-based, P. falciparum Indochina, OD700, 18 h (AID 1157). The settings on record: P. falciparum Indochina infected erythrocytes, osmotic lysis OD700, 18 h; higher = more signal, called active from +8 up or from −8 down.
The nature of assay [7]: modulators of S6 phosphorylation in cells, primary screen, cell-based, A549, cytoblot, luminescence, serum-stimulated (AID 1158).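 Further: serum-stimulated A549 lung adenocarcinoma cells; signal is phosphorylated S6 detected by cytoblot immunostaining with HRP secondary.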 The settings on record: A549 phospho-S6 cytoblot, 5 h, higher = more signal.
Assay [8] has as its target NADPH oxidase 2 (Homo sapiens) (UniProt P04839). The experiment in a line: NOX2-dependent H2O2 signal modulators, primary screen, NOX inhibitor project, cell-based, HEK293-NOX2, PMA-stimulated, Amplex Red fluorescence (AID 1159). Further: test concentration not given here. To be noted: 45 min, higher = more signal, called active from +8 up or from −8 down.
The target of assay [9] is NADPH oxidase 4 (Homo sapiens) (UniProt Q9NPH5). The experiment in a line: NOX4-dependent H2O2 signal modulators, primary screen, NOX inhibitor project, cell-based, HEK293-NOX4, tetracycline-induced, Amplex Red fluorescence (AID 1160). To be noted: 45 min, higher = more signal, called active from +8 up or from −8 down.
Sequence of NADPH oxidase 4 (Homo sapiens) (Q9NPH5 whole entry, looked up): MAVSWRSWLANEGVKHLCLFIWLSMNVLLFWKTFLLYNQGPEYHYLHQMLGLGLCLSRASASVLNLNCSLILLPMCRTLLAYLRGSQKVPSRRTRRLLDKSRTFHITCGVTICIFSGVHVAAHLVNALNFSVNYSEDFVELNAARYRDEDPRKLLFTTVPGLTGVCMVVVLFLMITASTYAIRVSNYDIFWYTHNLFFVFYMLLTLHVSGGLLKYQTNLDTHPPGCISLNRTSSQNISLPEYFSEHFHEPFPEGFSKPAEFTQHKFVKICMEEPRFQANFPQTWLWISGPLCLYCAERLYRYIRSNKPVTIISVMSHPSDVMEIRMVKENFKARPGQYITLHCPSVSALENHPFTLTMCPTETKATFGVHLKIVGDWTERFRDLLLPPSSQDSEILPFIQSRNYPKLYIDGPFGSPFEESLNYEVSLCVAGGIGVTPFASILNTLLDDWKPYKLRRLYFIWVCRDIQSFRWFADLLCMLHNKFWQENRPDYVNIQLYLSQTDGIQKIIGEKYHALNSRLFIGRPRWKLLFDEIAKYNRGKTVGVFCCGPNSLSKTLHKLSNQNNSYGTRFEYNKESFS
Assay [10] deals with NADPH oxidase 5 (Homo sapiens) (UniProt Q96PH1). The experiment in a line: NOX5-dependent H2O2 signal modulators, primary screen, NOX inhibitor project, cell-based, HEK293-NOX5, Amplex Red fluorescence (AID 1161). To be noted: HEK293-NOX5, ionomycin, 45 min, higher = more signal.
Sequence of NADPH oxidase 5 (Homo sapiens) (Q96PH1 whole entry, looked up): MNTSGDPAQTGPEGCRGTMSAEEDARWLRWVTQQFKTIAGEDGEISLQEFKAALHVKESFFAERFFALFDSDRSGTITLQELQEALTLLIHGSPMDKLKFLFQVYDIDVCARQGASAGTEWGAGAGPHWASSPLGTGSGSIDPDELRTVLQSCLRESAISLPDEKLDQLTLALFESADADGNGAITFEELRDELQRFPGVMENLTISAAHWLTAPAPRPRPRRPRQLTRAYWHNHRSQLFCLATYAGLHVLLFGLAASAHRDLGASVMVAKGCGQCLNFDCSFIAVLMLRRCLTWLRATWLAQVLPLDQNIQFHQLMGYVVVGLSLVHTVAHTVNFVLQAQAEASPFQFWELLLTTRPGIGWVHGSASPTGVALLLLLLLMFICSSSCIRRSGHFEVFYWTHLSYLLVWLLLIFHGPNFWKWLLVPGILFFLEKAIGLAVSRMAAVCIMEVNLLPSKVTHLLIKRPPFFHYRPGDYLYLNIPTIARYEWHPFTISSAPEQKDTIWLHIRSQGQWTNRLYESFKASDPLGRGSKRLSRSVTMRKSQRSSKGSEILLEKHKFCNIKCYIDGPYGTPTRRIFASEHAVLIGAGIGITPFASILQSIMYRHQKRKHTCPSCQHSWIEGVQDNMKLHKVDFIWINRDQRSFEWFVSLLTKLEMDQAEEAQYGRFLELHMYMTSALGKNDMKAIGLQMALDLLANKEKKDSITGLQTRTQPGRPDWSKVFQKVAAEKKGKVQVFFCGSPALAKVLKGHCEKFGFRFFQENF
Assay [11] is described as follows: A549 cell viability effects, profiling panel, calcein-AM fluorescence, 48 h, basal (AID 1162). Further: test concentration not given here. To be noted: higher = more signal.
Assay [12] is described as follows: adipocyte viability effects, profiling panel, cell-based, 3T3-L1 adipocytes, calcein-AM fluorescence, 48 h, basal (AID 1163). Further: test concentration not given here. The settings on record: 3T3-L1 adipocytes viability, higher = more signal.
The nature of assay [13]: HepG2 cell viability effects, profiling panel, calcein-AM fluorescence, 48 h, basal (AID 1164). Further: test concentration not given here. To be noted: higher = more signal.
Assay [14] is described as follows: MM1S cell viability effects, profiling panel, calcein-AM fluorescence, 48 h, basal (AID 1165).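 Further: viability of MM1S multiple myeloma cells under basal unstimulated conditions; test concentration not given here.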 The settings on record: higher = more signal.
Assay [15] can be described thus: basal RPMI8226 viability, no added stimulus, profiling panel, cell-based, calcein-AM fluorescence, 48 h, PK04 Diversity Set (AID 1166).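 Further: cells grown under basal conditions without added stimulus; test concentration not given here.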 To be noted: RPMI8226 myeloma viability, higher = more signal.
Assay [16] in a line: basal HepG2 mitochondrial membrane potential changes, profiling panel, cell-based, JC-1 fluorescence, 24 h, 100 nL compound (AID 1167). Further: test concentration not given here. The settings on record: higher = more signal.
Assay [17] is described as follows: basal 3T3-L1 adipocyte mitochondrial potential changes, profiling panel, cell-based, JC-1 fluorescence, 3T3-L1 adipocytes, 24 h, 100 nL compound (AID 1168). Further: test concentration not given here. The settings on record: JC-1 mitochondrial fluorescence, higher = more signal, called active from +8 up or from −8 down.
The nature of assay [18]: basal RPMI8226 mitochondrial membrane potential changes, profiling panel, cell-based, JC-1 fluorescence, 24 h, 100 nL compound (AID 1169). Further: test concentration not given here. The settings on record: RPMI8226 myeloma, JC-1 mitochondrial potential fluorescence, higher = more signal.
A short description of assay [19]: basal MM1S mitochondrial membrane potential changes, profiling panel, cell-based, JC-1 fluorescence, 24 h, 100 nL compound (AID 1170). Further: test concentration not given here. To be noted: higher = more signal.
A short description of assay [20]: A549 lung cancer cell viability effects, profiling panel, resazurin fluorescence, 24 h, PK04 Diversity Set (AID 1171). Further: test concentration not given here. The settings on record: higher = more signal, called active from +8 up or from −8 down. On the technique in general: Resazurin is reduced to fluorescent resorufin, in cell work by metabolically active cells.

Sequence of NADPH oxidase 2 (Homo sapiens) (P04839 whole entry, looked up): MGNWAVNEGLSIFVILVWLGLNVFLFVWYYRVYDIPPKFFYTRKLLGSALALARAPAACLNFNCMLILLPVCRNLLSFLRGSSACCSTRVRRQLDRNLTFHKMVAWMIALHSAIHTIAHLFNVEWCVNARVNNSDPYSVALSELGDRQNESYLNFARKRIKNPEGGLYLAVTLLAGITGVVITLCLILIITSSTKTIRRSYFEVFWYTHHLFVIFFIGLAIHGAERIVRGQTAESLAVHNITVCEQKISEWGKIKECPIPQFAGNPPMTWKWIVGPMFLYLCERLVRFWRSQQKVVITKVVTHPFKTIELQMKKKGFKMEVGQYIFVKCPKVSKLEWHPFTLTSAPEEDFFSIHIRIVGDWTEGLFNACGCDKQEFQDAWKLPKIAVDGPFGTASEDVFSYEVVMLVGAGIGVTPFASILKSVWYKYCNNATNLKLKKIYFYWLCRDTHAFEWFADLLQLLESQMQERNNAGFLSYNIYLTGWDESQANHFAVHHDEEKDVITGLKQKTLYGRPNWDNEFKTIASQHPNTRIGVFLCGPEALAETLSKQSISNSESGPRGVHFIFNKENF

For `CC=CC(O)C1C=CC2C(=O)N(c3ccccc3)C(=O)C2N1Nc1ccc(C(C)C)cc1` (stereo not given), the z-score was -1.63 (inactive) in assay [1]; 20.2 (active) in assay [3]; 7.4 (inactive) in [4]; 1.39 (inactive) in assay [5]; 1.68 (inactive) in assay [6]; -0.521 in [7]. The z-score in assay [8] is -0.68 (inactive); in assay [9], -3.67 (inactive); in assay [10] it was -4.2; in assay [11], 0.0409; in assay [12], 0.146; in assay [13], 0.645. The z-score in assay [14] is -0.0872; in [15] it was -0.849; in assay [16] it was -1.09; in assay [17] it was -1.32 (inactive); in [18], -0.467; in assay [19], -1.08. Moreover, the z-score in assay [20] was -1.65 (inactive). Also, in assay [2], the composite z-score is 0.424.
For the molecule `COc1ccc(C#Cc2ccc3c(c2)[C@]2(C(=O)N3)[C@H](C(=O)NC[C@H](O)c3ccccc3)[C@H]3C(=O)O[C@H](c4ccccc4)[C@H](c4ccccc4)N3[C@@H]2c2ccccc2OCCO)cc1`, the z-score in assay [1] was -0.13 (inactive); in assay [3], 1.78 (inactive); in assay [4], 1.95 (inactive); in assay [5], -0.054 (inactive); in assay [6], 1.41 (inactive); in assay [7], -0.0009. For the same molecule, the z-score in assay [8] was 1.53 (inactive); in assay [9], 0.36 (inactive); in assay [10], 0.24; in [11] it was -1.86; in assay [12], 0.0393; in assay [13], -3.16. Besides, the z-score in assay [14] is -3.35; in [15], -3.4; in assay [16], -2.27; in assay [17] it was 2.97 (inactive); in assay [18], -0.865; in [19], -1.7. Also, in assay [20], the z-score was -1.58 (inactive). The same molecule returned a composite z-score in [2] of 0.29.
As to `O=C1O[C@@H](c2ccccc2)[C@@H](c2ccccc2)N2[C@@H](c3ccc(O)cc3)[C@]3(C(=O)Nc4ccc(C#CC5(O)CCCCCC5)cc43)[C@@H](C(=O)N3CCCCCCC3)[C@H]12`, the z-score is 0.489 (inactive) in [1]; 1.32 (inactive) in [3]; 0.836 (inactive) in assay [4]; 1.17 (inactive) in assay [5]; 0.564 (inactive) in assay [6]; 0.181 in assay [7]. The z-score in assay [8] was 1.1 (inactive); in assay [9], 1.09 (inactive); in [10], 0.682; in assay [11], 0.476; in assay [12], 0.49; in assay [13], 1.04. Also, the z-score in assay [14] is 0.0939; in assay [15] it was -1.34; in assay [16], -1.36; in [17], 0.076 (inactive); in assay [18] it was -0.764; in assay [19] it was -0.664. Also, the z-score in assay [20] was -0.314 (inactive). Also, the composite z-score in assay [2] amounted to 2.77.
As for `CCOC(=O)C[C@H]1[C@H](OC(=O)c2ccc(-c3ccccc3)cc2)[C@@H](NC(=O)Cc2ccc(OC)cc2)c2cc(OCCCO)ccc2N1C(=O)c1ccc2ccccc2n1`, the z-score in assay [1] is -0.667 (inactive); in assay [3] it was 2.63 (inactive); in [4], 0.393 (inactive); in assay [5], -0.619 (inactive); in assay [6], 0.653 (inactive); in [7], 1.3. For the same molecule, the z-score was 0.377 (inactive) in assay [8]; 1.29 (inactive) in [9]; 1.73 in [10]; -0.315 in assay [11]; -0.357 in assay [12]; 0.143 in assay [13]. The z-score in assay [14] was -0.514; in assay [15], -0.129; in assay [16] it was 0.176; in [17], 0.824 (inactive); in [18], 0.0708; in [19], -0.625. Moreover, the z-score in assay [20] is 0.596 (inactive). This molecule also returned a composite z-score in assay [2] of -0.231.
On to `Cc1ccc(S[C@]2(C(=O)O)CC(=O)N(C3Cc4ccccc4C3)[C@@H]2c2ccc(CO)cc2I)cc1`, for which the z-score was -0.453 (inactive) in assay [1]; 6.6 (inactive) in [3]; 1.1 (inactive) in assay [4]; 0.356 (inactive) in assay [5]; 0.474 (inactive) in assay [6]; -0.148 in assay [7]. The z-score in [8] was 1.84 (inactive); in [9], -2.99 (inactive); in assay [10], -1.78; in assay [11], 0.214; in assay [12], 0.278; in [13], -0.671. Also, the z-score was -2.95 in [14]; -2.88 in assay [15]; 0.0324 in [16]; -0.939 (inactive) in assay [17]; -0.137 in assay [18]; -0.717 in [19]. In addition, the z-score in assay [20] is 0.477 (inactive). In assay [2], this molecule displayed a composite z-score of -0.0559.
Consider `COCCOC(=O)N1C(=O)[C@@]2(c3cc(C#CCCO)ccc31)[C@H](c1ccc(O)cc1)N1[C@H](c3ccccc3)[C@H](c3ccccc3)OC(=O)[C@H]1[C@@H]2C(N)=O`, for which the z-score in assay [1] is -0.595 (inactive); in assay [3], 6.55 (inactive); in assay [4], 1.15 (inactive); in assay [5], 0.152 (inactive); in assay [6] it was 0.311 (inactive); in assay [7], -0.218. Besides, the z-score in [8] is 0.712 (inactive); in assay [9], -0.952 (inactive); in [10], 0.23; in assay [11], 0.111; in assay [12] it was -0.0323; in assay [13], 1.97. Also, the z-score in assay [14] is 0.189; in assay [15], -0.934; in [16] it was -0.958; in [17], -1.44 (inactive); in [18], 0.057; in [19], -0.915. Further, in [20], the z-score is -0.322 (inactive). In assay [2], this molecule showed a composite z-score of 0.501.
With `O=C1C2C=CC(C(O)c3ccc(-c4ccccc4)s3)N(n3cnnc3)C2C(=O)N1Cc1ccccc1` (stereo not given), the z-score was -0.613 (inactive) in [1]; 2.44 (inactive) in [3]; 1.41 (inactive) in [4]; 0.605 (inactive) in assay [5]; 0.832 (inactive) in assay [6]; 0.0424 in [7]. The z-score is -0.547 (inactive) in assay [8]; -0.149 (inactive) in assay [9]; -0.918 in [10]; -0.787 in assay [11]; -0.293 in assay [12]; -0.638 in assay [13]. Moreover, the z-score is -0.593 in assay [14]; -1.87 in assay [15]; -0.666 in assay [16]; -0.878 (inactive) in assay [17]; -0.128 in assay [18]; 0.871 in [19]. The z-score in assay [20] is -1 (inactive). Also, the composite z-score in assay [2] is 0.284.
For `Cc1ccc(S[C@]2(C(=O)NCCN3CCOCC3)CC(=O)N(Cc3cc(C(F)(F)F)cc(C(F)(F)F)c3)[C@@H]2c2ccc(CO)cc2I)cc1`, the z-score was 0.288 (inactive) in assay [1]; 2.66 (inactive) in [3]; -0.599 (inactive) in assay [4]; -1.61 (inactive) in assay [5]; -1.68 (inactive) in assay [6]; 0.704 in [7]. In addition, the z-score is 2.05 (inactive) in [8]; -0.995 (inactive) in assay [9]; 3.01 in [10]; 0.356 in assay [11]; 0.712 in assay [12]; -0.554 in [13]. Also, the z-score was -2.1 in [14]; -1.92 in [15]; -0.168 in assay [16]; -0.227 (inactive) in [17]; -0.2 in [18]; -1.57 in assay [19]. Also, the z-score in assay [20] was 0.36 (inactive). The composite z-score in assay [2] turned out to be 0.0742.
